Inconclusive results are not listed. Active and inactive are the calls of the source. The call rests on the fitted dose curve; in most records, active means well fitted curve in the direction sought with a large enough effect; inconclusive means small, poorly fitted or top-dose-only effect, or another doubt; inactive means no such curve, though single readings can be large; an effect the other way counts as inactive or inconclusive.
Legend:
[1] = target: Glutaminase kidney isoform, mitochondrial (Homo sapiens) (UniProt O94925); test: qHTS for Inhibitors of Glutaminase (GLS): LOPAC Validation (AID 624146); settings: glutaminase enzyme activity inhibition; series mostly up to 46.1 µM; further: nearly all actives have a fitted effect of over 60% in size; further: potency means the concentration at half of the fitted maximal effect
How it was run: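 Compounds were pin-transferred onto hKGA, after which L-glutamine (1 mM solution) and a detection mix of glutamate oxidase, HRP and Amplex Red were added. Initial and 30 min RT fluorescence reads were collected.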

[2] = qHTS of Trypanosoma Brucei Inhibitors: LOPAC Validation (AID 624147); settings: purified enzyme assay, luminescence, 45 min; series mostly up to 57.5 µM; further: potency means the concentration at half of the fitted maximal effect
How it was run: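 Quantitative HTS: titrated library compounds versus trypanosomal pyruvate kinase in TEA buffer (pH 7.2) containing KCl, MgCl2, BSA and Tween-20. Reactions were initiated with ADP, 130 uM final. Kinase-Glo Plus luminescence was read after 45 min at RT.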

[3] = qHTS of Nrf2 Activators: LOPAC Validation (AID 624149); settings: Nrf2/ARE reporter cell assay; series mostly up to 46.1 µM
How it was run: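 Luciferase signal from ARE activation, read with Steady-Glo after 30 min at room temperature. Compounds were pin-transferred onto AREc32_Fluc cells (1000/well, OPTI-MEM/5% FBS, seeded overnight) and left 24 hr at 37 deg C.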

[4] = HTS Assay for Allosteric Antagonists of the Human D2 Dopamine Receptor: Hit Validation in HTRF (AID 624455); settings: Cells stably expressing D1 dopamine receptor, inhibition mode; series mostly up to 46.1 µM;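 further: stable D1 dopamine receptor cell line scored for blocking the D1 response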
How it was run: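 Inhibition of the D1-mediated response was measured by HTRF. Cells used were a line stably expressing the D1 dopamine receptor.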

[5] = target: Glucagon-like peptide 1 receptor (Homo sapiens) (UniProt P43220); test: qHTS of GLP-1 Receptor Agonists: LOPAC Validation (AID 624148); settings: GLP-1R agonist cell assay; series mostly up to 46.1 µM;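 further: higher luminescence signal means agonism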
How it was run: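 HEK293 cells stably co-expressing GLP-1R and a cAMP-responsive luciferase reporter, plated 12 hours before compound, then incubated 4-6 hr at 37 deg C. Luminescence read 12 min after detection reagent.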

Measured: Potency

Glutaminase kidney isoform, mitochondrial (Homo sapiens), sequence (O94925 whole entry, looked up, canonical isoform): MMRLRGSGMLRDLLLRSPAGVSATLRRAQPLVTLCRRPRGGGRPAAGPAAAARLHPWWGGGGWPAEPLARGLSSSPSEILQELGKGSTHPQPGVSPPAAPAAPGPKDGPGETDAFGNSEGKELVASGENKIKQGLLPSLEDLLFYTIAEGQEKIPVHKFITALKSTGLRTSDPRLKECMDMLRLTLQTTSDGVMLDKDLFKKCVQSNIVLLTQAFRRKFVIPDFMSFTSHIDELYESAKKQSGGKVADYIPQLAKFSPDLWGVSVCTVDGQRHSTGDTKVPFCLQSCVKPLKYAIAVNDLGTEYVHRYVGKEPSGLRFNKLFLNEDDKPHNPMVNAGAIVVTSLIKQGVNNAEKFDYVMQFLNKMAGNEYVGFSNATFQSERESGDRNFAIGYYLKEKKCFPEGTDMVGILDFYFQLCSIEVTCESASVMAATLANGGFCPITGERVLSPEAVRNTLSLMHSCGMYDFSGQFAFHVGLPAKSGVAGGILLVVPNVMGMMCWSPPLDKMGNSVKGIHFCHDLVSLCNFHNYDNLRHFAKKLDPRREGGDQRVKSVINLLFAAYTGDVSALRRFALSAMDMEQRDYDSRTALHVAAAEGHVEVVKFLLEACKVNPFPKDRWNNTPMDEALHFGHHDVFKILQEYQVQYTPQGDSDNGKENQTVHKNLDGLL
Glucagon-like peptide 1 receptor (Homo sapiens), sequence (P43220 whole entry, looked up): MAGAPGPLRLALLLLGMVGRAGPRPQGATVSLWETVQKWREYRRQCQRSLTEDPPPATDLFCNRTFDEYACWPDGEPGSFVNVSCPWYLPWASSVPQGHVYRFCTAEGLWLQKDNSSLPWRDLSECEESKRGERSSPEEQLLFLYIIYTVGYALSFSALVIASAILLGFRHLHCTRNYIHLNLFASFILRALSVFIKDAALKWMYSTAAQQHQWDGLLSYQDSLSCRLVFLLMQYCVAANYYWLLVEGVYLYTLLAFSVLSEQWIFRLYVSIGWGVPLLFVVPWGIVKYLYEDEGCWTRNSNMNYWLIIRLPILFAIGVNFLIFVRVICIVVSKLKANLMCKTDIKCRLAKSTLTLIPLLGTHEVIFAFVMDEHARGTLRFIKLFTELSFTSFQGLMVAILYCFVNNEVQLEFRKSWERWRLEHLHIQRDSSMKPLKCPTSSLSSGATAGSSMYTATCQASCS

CN(C)CCCO[C@@H]1[C@H]2OC(C)(C)O[C@H]2O[C@@H]1[C@H](O)CO
not listed: [5]
inactive: all other assays above

Cn1cc(C2=C(c3ccc(Cl)cc3Cl)C(=O)NC2=O)c2ccccc21
not listed: [5]
inactive: all other assays above

Cn1c(=O)c2[nH]c(-c3ccccc3)nc2n(C)c1=O
not listed: [3]
inactive: all other assays above

O=C(/C=C/c1ccc(O)cc1)c1ccc(O)cc1O
active: [1] 10 µM
inactive: [2] | [5] | [4]

N#C/C(=C\c1c[nH]c2ccccc12)C(=O)c1ccc(O)c(O)c1
inactive: [2] | [3] | [4]
active: [1] 1.12 µM

CC(C)Cc1ccc([C@H](C)C(=O)O)cc1
not listed: [3]
inactive: all other assays above

NC(=O)C1=CN(C2OC(COP(=O)(O)OP(=O)(O)OC[C@H]3O[C@@H](n4cnc5c(N)ncnc54)[C@H](OP(=O)(O)O)[C@@H]3O)C(O)C2O)C=CC1 (some centres not stated)
not listed: [5]
inactive: all other assays above

C#CCN1C(C)=C(C(=O)OC)C(c2cccc([N+](=O)[O-])c2)C(C(=O)OCC)=C1C (configuration not stated)
not listed: [5]
inactive: all other assays above

CO/N=C(\C(=O)N[C@@H]1C(=O)N2C(C(=O)O)=C(COC(C)=O)CS[C@H]12)c1csc(N)n1
not listed: [3]
inactive: all other assays above

CCCCCC(O)c1cccc(OCc2ccc3ccccc3n2)c1 (configuration not stated)
inactive: all assays above

NC(=S)c1ccc[n+]([C@@H]2O[C@@H](COP(=O)([O-])OP(=O)(O)OC[C@H]3O[C@@H](n4cnc5c(N)ncnc54)[C@H](OP(=O)(O)O)[C@@H]3O)C(O)C2O)c1 (some centres not stated)
not listed: [3]
inactive: all other assays above

OC[C@H]1O[C@@H](n2cnc3c(Nc4ccccc4)ncnc32)[C@H](O)[C@@H]1O
not listed: [3]
inactive: all other assays above

CCCCCCCCCCCCCCCC(=O)NCC(COP(=O)([O-])OCC[N+](C)(C)C)OCC (configuration not stated)
not listed: [3]
inactive: all other assays above

C[N+](C)(CCCCCC[N+](C)(C)CCCN1C(=O)c2cccc3cccc(c23)C1=O)CCCN1C(=O)c2cccc3cccc(c23)C1=O
not listed: [5]
inactive: all other assays above

C=C[C@H]1CN2CC[C@@H]1C[C@@H]2[C@@H](O)c1ccnc2ccc(OC)cc12
not listed: [5]
inactive: all other assays above

CN(C)c1nc2c(Br)c(Br)c(Br)c(Br)c2[nH]1
not listed: [3]
inactive: all other assays above

CC(C)CC(NP(=O)(O)O[C@@H]1O[C@@H](C)[C@H](O)[C@@H](O)[C@H]1O)C(=O)NC(Cc1c[nH]c2ccccc12)C(=O)O (some centres not stated)
not listed: [5]
inactive: all other assays above

C[N+](C)(C)CCOP(=O)(O)OP(=O)([O-])OC[C@H]1O[C@@H](n2ccc(N)nc2=O)[C@H](O)[C@@H]1O
not listed: [3]
inactive: all other assays above

COc1cccc(C(=O)NCCN2CCN(c3ccc(Cl)cc3)CC2)c1
not listed: [5]
inactive: all other assays above

O=C(/C=C/c1ccc(O)c(O)c1)OCCc1ccccc1
inactive: [2] | [5] | [4]
active: [1] 0.891 µM

CN=c1nc(-c2ccccc2)n(-c2ccccc2)s1
inactive: [1] | [3] | [4]
active: [2] 8.49 µM

O=C(c1ccc(OCCCc2cnc[nH]2)cc1)C1CC1
not listed: [3]
inactive: all other assays above

O=[N+]([O-])c1ccc(CSc2ncnc3c2ncn3[C@@H]2O[C@H](CO)[C@@H](O)[C@H]2O)cc1
not listed: [5]
inactive: all other assays above

CN1CCc2ccccc2Cc2[nH]c3ccccc3c2CC1
active: [1] 8.91 µM
inactive: [2] | [5] | [4]

COc1cc(SC)ccc1C(=O)N1CCC(Cc2ccccc2)CC1
inactive: all assays above

Cc1ccc(C(=O)O[C@H](C(=O)O)[C@@H](OC(=O)c2ccc(C)cc2)C(=O)O)cc1 (tested in a mixture with another compound)
not listed: [3]
inactive: all other assays above

NCCCS(=O)(=O)O
not listed: [5]
inactive: all other assays above

O=C(O)CC1CC(c2ccccc2)=NO1 (configuration not stated)
not listed: [5]
inactive: all other assays above

COc1ccccc1CNCCCCCCNCCCCCCCCNCCCCCCNCc1ccccc1OC
inactive: [1] | [2] | [4]

— PubChem BioAssay (NCATS)
